Measured values reported in the OligoGym collection.

target: FGF2; test: pooled miR-30 sensor sort-seq; sequence = guide strand; details: shRNA
Further: reference of the scale not given here.

Row | Sequence | sensor-assay potency score (higher = more potent)
1 | TAGAAGCCAGTAATCTTCCATC | -0.587
2 | TTTGATAGACACAACTCCTCTC | 0.744
3 | TGAGGGTCGCTCTTCTCCCGGA | -0.455
4 | TTGATAGACACAACTCCTCTCT | 0.382
5 | AACGGTTAGCACACACTCCTTT | 0.1
6 | TTCAGTGCCACATACCAACTGG | -0.475
7 | TAACGGTTAGCACACACTCCTT | -1.27
8 | TCCATCTTCCTTCATAGCCAGG | -1.98
9 | TTGCAGTACAGCCGCTTGGGGT | -1.34
10 | TTCTAAAATATACTTCTTCTTT | -0.418
11 | TAGCTTGATGTGAGGGTCGCTC | -0.132
12 | TTAGAAGCCAGTAATCTTCCAT | 0.816
13 | AAAAAAGAAACACTCATCCGTA | 0.00256
14 | TAGTTATTAGATTCCAATCGTT | -0.676
15 | TTGGAAGAAAAAGTATAGCTTT | 0.162
16 | TATTAGATTCCAATCGTTCAAA | -0.684
17 | TAGCTTTCTGCCCAGGTCCTGT | -0.929
18 | TAGACACAACTCCTCTCTCTTC | -0.65
19 | TTTGGATCCAAGTTTATACTGC | -0.268
20 | ATAGACACAACTCCTCTCTCTT | -0.298
21 | TGGTGTATTTCCTTGACCGGTA | -0.344
22 | TAACACATTTAGAAGCCAGTAA | -0.0447
23 | TTTGCAGTACAGCCGCTTGGGG | -0.977
24 | TATACTTCTTCTTTCATGTGAA | 0.715
